We go through 45 molecules from PMC4336329 (PLoS ONE, 2015).

Screen size: about 310,000 compounds; about 14,000 (4.5%) showed an effect of 50% or more. The effect is printed as a negative number. This excerpt belongs to a sample that is enriched for strong results.
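Note: peak tail current of the secondary pulse compared with the same well before compound.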

Chain of human ether-à-go-go-related gene (hERG) potassium channel (Q12809 whole entry, looked up): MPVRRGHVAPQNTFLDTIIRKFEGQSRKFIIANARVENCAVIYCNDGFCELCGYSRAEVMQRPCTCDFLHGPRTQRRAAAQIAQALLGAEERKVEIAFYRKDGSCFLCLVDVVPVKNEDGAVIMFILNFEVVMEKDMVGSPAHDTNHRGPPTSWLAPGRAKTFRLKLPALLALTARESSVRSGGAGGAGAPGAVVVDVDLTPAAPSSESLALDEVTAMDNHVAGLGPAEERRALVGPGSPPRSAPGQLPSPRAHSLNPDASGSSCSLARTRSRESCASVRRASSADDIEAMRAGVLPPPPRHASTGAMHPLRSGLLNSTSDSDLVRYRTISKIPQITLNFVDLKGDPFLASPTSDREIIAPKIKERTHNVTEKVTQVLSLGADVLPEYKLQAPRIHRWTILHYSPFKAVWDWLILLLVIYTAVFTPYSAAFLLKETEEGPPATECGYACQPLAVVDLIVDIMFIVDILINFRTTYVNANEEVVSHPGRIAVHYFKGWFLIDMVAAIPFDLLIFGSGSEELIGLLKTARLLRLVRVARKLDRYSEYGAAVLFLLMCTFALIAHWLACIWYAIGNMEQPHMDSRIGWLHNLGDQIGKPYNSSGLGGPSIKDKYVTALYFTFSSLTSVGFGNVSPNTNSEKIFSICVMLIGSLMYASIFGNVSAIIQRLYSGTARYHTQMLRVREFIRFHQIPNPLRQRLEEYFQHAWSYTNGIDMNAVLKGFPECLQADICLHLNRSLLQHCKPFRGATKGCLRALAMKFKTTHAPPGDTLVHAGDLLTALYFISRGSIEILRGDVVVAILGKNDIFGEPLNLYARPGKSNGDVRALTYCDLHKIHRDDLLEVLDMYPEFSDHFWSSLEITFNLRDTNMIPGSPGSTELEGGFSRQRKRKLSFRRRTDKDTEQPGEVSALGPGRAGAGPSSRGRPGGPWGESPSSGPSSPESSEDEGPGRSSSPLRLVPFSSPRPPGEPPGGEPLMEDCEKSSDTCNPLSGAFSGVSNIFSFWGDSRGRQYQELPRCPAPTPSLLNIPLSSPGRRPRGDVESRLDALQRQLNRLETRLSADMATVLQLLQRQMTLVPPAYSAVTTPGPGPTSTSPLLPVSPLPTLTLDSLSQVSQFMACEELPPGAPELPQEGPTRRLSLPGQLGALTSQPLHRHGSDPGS

This experiment addresses human ether-à-go-go-related gene (hERG) potassium channel (human, UniProt Q12809). Kind of experiment: primary screen, population patch clamp on CHO cells stably expressing hERG; higher = less effect of the substance.
On to `CCc1ccc(OC(=O)c2cccnc2)cc1`, for which the “hERG current change (%, negative = inhibition) at 10uM” value is recorded as 21.6%. In the case of `CC(=O)N(CCC(Cc1ccccc1)c1ccc2c(c1)OCO2)Cc1ccccc1F` (stereo not drawn) it was 7.53%; in that of `CN(C)S(=O)(=O)c1cccc(C(=O)Nc2ccc3c(c2)CCC3)c1`, -21.9%; in that of `O=C(Cc1ccc(S(=O)(=O)N2CCOCC2)s1)N1CCN(S(=O)(=O)c2cccc([N+](=O)[O-])c2)CC1`, -27.1%. With `COc1ccc(CNC(=O)Nc2ccc3c(c2)N(C)C(=O)CS3)cc1`, the “hERG current change (%, negative = inhibition) at 10uM” value is recorded as -0.138%. In the case of `NC(=O)c1ccsc1NC(=O)CCS(=O)(=O)c1ccccc1` it was 1.27%; in that of `Cc1cccn2c(=O)nc(SCC(=O)N3CCN(c4ccccc4)CC3)nc12`, -67.6%; in that of `O=C([O-])c1cc(=O)[nH]c2ccc(S(=O)(=O)Nc3ccc(F)cc3)cc12.[K+]`, 23.5%.

Turning to `Cc1nc2ncnn2c(C)c1CCC(=O)N1CCc2ccccc21`, the “hERG current change (%, negative = inhibition) at 10uM” value is given as -80.6%. Take `Cc1cccn2c(=O)c3cc(C(=O)NCc4ccco4)c(=N)n(CCOCCO)c3nc12`: the “hERG current change (%, negative = inhibition) at 10uM” value is recorded as -74.9%.

Regarding `CCCCN(C(=O)Cc1ccc(S(=O)(=O)N2CCOCC2)s1)c1c(N)n(CCCC)c(=O)[nH]c1=O`, the “hERG current change (%, negative = inhibition) at 10uM” value amounted to 0.586%. In the case of `CNC(=O)/C(C#N)=C/c1ccc(-c2ccc(OC)cc2[N+](=O)[O-])o1` it was -1.67%; in that of `COc1ccc(S(=O)(=O)N2CCC3(CC2)OCCN3S(=O)(=O)c2ccc(OC)cc2)cc1`, -24.1%. The same measure for `COc1ccc(C(C(=O)NC2CCCC2)N(C(=O)c2ccoc2C)c2ccc(C)c(C)c2)cc1` (stereo not drawn): 15.1%; for `C/C=C(\C)CN1CCC(Oc2cccc(C(=O)NCc3ccccn3)c2)CC1`: -4.59%. The same measure for `COc1ccc(CN2CCC(=O)N([C@H](CO)c3ccccc3)CC2)cc1`: 13.3%; for `CN(C(=O)c1cc2c(s1)-c1ccccc1S(=O)(=O)C2)c1ccccc1F`: -3.69%; for `CCCCCC#CCN1CCN(C23CC4CC(CC(C4)C2)C3)CC1`: -58.6%. As to `CCc1cccc(CC)c1NC(=O)C1CCN(C(=O)c2ccco2)CC1`, the “hERG current change (%, negative = inhibition) at 10uM” value was found to be 2.93%. The same measure for `COCC(C)N1CCC(Oc2cccc(C(=O)NCCc3ccccc3)c2)CC1` (stereo not drawn): -66.3%; for `O=C(c1cccc2ccccc12)N1CCN=C1SCc1ccc([N+](=O)[O-])cc1`: -10.7%; for `CN(CCCC(=O)NCc1ccc2c(c1)OCO2)S(=O)(=O)c1ccc([N+](=O)[O-])cc1`: -68.1%.

Consider `COc1ccc(NC(=O)/C(=C/c2cccs2)NC(=O)c2ccco2)cc1`, for which the “hERG current change (%, negative = inhibition) at 10uM” value is -21.1%. The same measure for `CCCCc1ccc(NC(=S)NCCN2CCOCC2)cc1`: -39%; for `Cc1ccccc1CC(=O)N(CCN(C)C)CC1CCCN(Cc2ccccc2F)C1` (stereo not drawn): 1.19%. In the case of `Cc1cc(C)nc(/N=C(\N)N2CCCCCC2)n1` it was -3.86%; in that of `CCOC(=O)N1CCN(Cc2nc3c(c(=O)[nH]c(=O)n3C)n2CCCc2ccccc2)CC1`, -37.5%. The same measure for `Cc1ccccc1-c1nc(P(=O)(c2ccccc2)c2ccccc2)c(N2CCOCC2)o1`: -19.5%; for `Cc1nc(Nc2ccc(Cl)cc2)c2oc3ccccc3c2n1`: 3.95%. Turning to `COc1ccc(C(c2nnnn2C2CCCC2)N2CCN(C3CCCC3)CC2)cc1OC.Cl` (stereo not drawn), the “hERG current change (%, negative = inhibition) at 10uM” value is reported as -22.7%. In the case of `COc1ccc(Oc2ccc(C(F)(F)F)cc2NC(=O)c2ccc(F)cc2)cc1`, the “hERG current change (%, negative = inhibition) at 10uM” value was 6.56%.

For `CCN1CCN(Cc2cc(=O)oc3ccc(Cl)cc23)CC1`, the “hERG current change (%, negative = inhibition) at 10uM” value is -15%. The same measure for `CC(=O)Nc1ccc(NC(=O)c2cc(=O)c3cc(C)c(C)cc3o2)cc1`: 24.6%; for `Cc1c(CN2CCC(CO)(Cc3cccc(C(F)(F)F)c3)CC2)c2ccccc2n1C`: -47.2%; for `O=C(NCCCn1ccnc1)c1cc2nc(-c3ccc(Br)cc3)cc(C(F)(F)F)n2n1`: -62.8%.

With `CCOc1cccc(=O)c2c(C)n(CC(=O)c3ccccc3)c(C)c12`, the “hERG current change (%, negative = inhibition) at 10uM” value is on record as -6.91%.

For the molecule `Cc1ccc(C(=O)N/C(=C/c2ccccc2)C(=O)NCC2CCCO2)cc1` (stereo not drawn), the “hERG current change (%, negative = inhibition) at 10uM” value is given as -21.7%. The same measure for `CCOc1ccc(-n2cc(-c3ccccc3)c3c(=O)[nH]cnc32)cc1`: 17.2%; for `CCC(=O)c1ccc(OCC(O)CN2CCOCC2)cc1` (stereo not drawn): 7.44%. On to `COc1ccc(N2CCN(C(=O)c3ccc(-n4nc(C)cc4C)cc3)CC2)cc1`, for which the “hERG current change (%, negative = inhibition) at 10uM” value was found to be -19.4%.

On to `COC(=O)Nc1nn(-c2ccc(C)cc2)c(=O)c(C#N)c1C`, for which the “hERG current change (%, negative = inhibition) at 10uM” value is 11.2%. The same measure for `COc1ccc(N(CC(=O)N2CCN(Cc3ccccc3)CC2)S(C)(=O)=O)cc1`: -3%. Regarding `COC(=O)c1cccc(N(C(=O)CNC(=O)c2ccco2)C(C(=O)NC2CCCC2)c2ccco2)c1` (stereo not drawn), the “hERG current change (%, negative = inhibition) at 10uM” value was 6.89%.

`NS(=O)(=O)c1ccc(N2CCN(CCOc3ccc(Cl)cc3)CC2)nc1`: the “hERG current change (%, negative = inhibition) at 10uM” value is -69.8%. In the case of `O=C(NCCCN1CCOCC1)c1ccc([N+](=O)[O-])cc1[N+](=O)[O-]` it was 10.5%.
